{"source": "ChEMBL document CHEMBL4513216", "about": "“Probing the Open Global Health Chemical Diversity Library for Multistage-Active Starting Points for Next-Generation Antimalarials” (ACS Infect Dis, 2020)", "note": "The whole screen tested about 65,000 compounds, of which about 2,100 (3.2%) showed an effect of 50% or more. The median lay at about -52%. The sample holds strong results, similar compounds and a random draw of the others, so the mix is not that of the screen."}
{"system": "Plasmodium falciparum", "assay": "Screen against P. falciparum Asexual Blood Stage (ABS), at 5uM", "assay_type": "functional, Dd2", "settings": "tested at 5 uM", "units": {"INHIBITION": "%"}}
{"molecule": "CCCc1nc(N(C)CCN2CCCCCC2)c2cnn(C)c2n1", "INHIBITION": 92.9}
{"molecule": "O=C(c1nc(=O)[nH]c2ccccc12)N1CCCC2(CCNC2)C1", "note": "(centres undefined)", "INHIBITION": -74.6}
{"molecule": "CO[C@H]1CN(CC2CC2)[C@@H]2CCCO[C@H]12", "INHIBITION": 7.3}
{"molecule": "CN1CCN2C(=O)N(C3CCOCC3)C[C@H]2C1", "INHIBITION": -99.7}
{"molecule": "c1cc(COC[C@@H]2CCC[C@@]23CNCCO3)ccn1", "INHIBITION": 7.1}
{"molecule": "Cc1oncc1C(=O)N[C@@H]1CN(CC2CC2)C[C@@H]2CCCO[C@@H]21", "INHIBITION": -164}
{"molecule": "Cc1nn(-c2ccc(C(=O)O)cc2)c2c1C(c1ccsc1)SCC(=O)N2", "note": "(centres undefined)", "INHIBITION": -82.6}
{"molecule": "CC(=O)N1C[C@H]2CCCC(N3CCN(c4ncccn4)CC3)[C@H]2C1", "note": "(some centres undefined)", "INHIBITION": -104}
{"molecule": "O=C(NCCCOCC1CC1)Nc1ccc(-n2cncn2)c(F)c1", "INHIBITION": 88.3}
{"molecule": "O=S(=O)(NCCN1CC=CC1)c1ccc(Cl)cc1", "INHIBITION": 76.2}
{"molecule": "c1cncc(N2CCOCC3(CN(Cc4cccs4)CCO3)C2)c1", "note": "(centres undefined)", "INHIBITION": -41}
{"molecule": "O=C1N(CCCc2ccccc2)CCCC1(O)CNCC1CCCCC1", "note": "(centres undefined)", "INHIBITION": 72.4}
{"molecule": "Cc1ccc2c(n1)N(C)CCN(CCN1CCCC1)C2", "INHIBITION": -5.37}
{"molecule": "CC[C@H]1CN2CC[C@H]1C[C@@H]2CNC(=O)Nc1cccc(C(F)(F)F)c1", "INHIBITION": -88.1}
{"molecule": "Cc1ncc2c(c1CNC(=O)C1(C)CCCCO1)CCNC2", "note": "(centres undefined)", "INHIBITION": -63.8}
{"molecule": "COc1cccc(CNCc2cccnc2-n2cccn2)c1OC", "INHIBITION": 70.1}
{"molecule": "CCC1CN(C(=O)c2ccc(Cl)cc2O)CCN1C(C)C", "note": "(centres undefined)", "INHIBITION": 73.3}
{"molecule": "CC(C)c1cc(CN2CCN(c3cccnc3)CC2)n(C)n1", "INHIBITION": -52.7}
{"molecule": "N#CC1(C(=O)NCC2CCC3(CCNCC3)O2)CC1", "note": "(centres undefined)", "INHIBITION": 22.6}
{"molecule": "O=C(NCC(=O)N1CCC2(CC1)OCCO2)c1ccoc1", "INHIBITION": -196}
{"molecule": "Cc1cc(Br)cnc1NCCN1CCC(N(C)C)CC1", "INHIBITION": 89.1}
{"molecule": "CCCS(=O)(=O)N1CCN(CCOC)c2nc(C)ccc2C1", "INHIBITION": -87}
{"molecule": "NC1(c2nc(-c3cccs3)cc(=O)[nH]2)CCCCC1", "INHIBITION": -95.6}
{"molecule": "NCCn1nc(C2CCN(Cc3ccccc3)C2)c2nccnc21", "note": "(centres undefined)", "INHIBITION": 80.4}
{"molecule": "O=C(Cc1cccs1)N1C[C@@H]2OCCN(CC3CCCO3)[C@@H]2C1", "note": "(some centres undefined)", "INHIBITION": -87.1}
{"molecule": "Cc1noc(C)c1CN1CC[C@@H]2O[C@@H](COCC3CC3)CC[C@@H]21", "INHIBITION": 0.666}
{"molecule": "c1ccc(Cn2cccn2)c(CN2CCC3(CCCNC3)C2)c1", "note": "(centres undefined)", "INHIBITION": 85}
{"molecule": "Cc1ccc(C(=O)N2C[C@H]3CNC[C@H]3C2)cn1", "INHIBITION": -104}
{"molecule": "Nc1nc(N)c2c(n1)OC1(CCN(Cc3nccs3)C1)C2", "note": "(centres undefined)", "INHIBITION": -96}
{"molecule": "CCN1CCN(c2ccc(NC(=O)CC(C)C)c(C)c2)CC1", "INHIBITION": -6.8}
{"molecule": "CN1CC=C(c2noc(CCC(=O)N3CCc4ccccc4C3)n2)CC1", "INHIBITION": -27.1}
{"molecule": "COCCn1cc(NC(=O)NC(C)Cc2c(F)cccc2F)cn1", "note": "(centres undefined)", "INHIBITION": -151}
{"molecule": "O=C(Cc1csc(-c2ncccn2)n1)N1CCN2CCCCC2C1", "note": "(centres undefined)", "INHIBITION": -23.4}
{"molecule": "COCCN1C(=O)CC[C@@H]2[C@@H]1CCN2Cc1c(C)noc1C", "INHIBITION": -35.6}
{"molecule": "O=C1OCCC1N1CCN(C(=O)Cc2ccccc2Cl)CC1", "note": "(centres undefined)", "INHIBITION": -47.5}
{"molecule": "O=C1CSC(c2ccc(O)cc2)c2c(n(C3CCOCC3)[nH]c2=O)N1", "note": "(centres undefined)", "INHIBITION": -92.3}
{"molecule": "O=S(=O)(c1cccnc1)N1C[C@@H]2COC[C@]2(CN2CCOCC2)C1", "INHIBITION": -111}
{"molecule": "CCc1nnc(NC(=O)CCN2CC=C(c3cnn(C)c3)CC2)s1", "INHIBITION": -25.3}
{"molecule": "O=C(Nc1cccnc1)[C@H]1CN(C2CCCC2)C[C@H]2OCC[C@@H]12", "INHIBITION": -39.7}
{"molecule": "Cc1cccc(CN2CC3C[C@]3(NC(=O)c3ccoc3)C2)n1", "note": "(some centres undefined)", "INHIBITION": -67.9}
{"molecule": "CC(NCC1CCN(CCO)CC1)c1cccc(Cl)c1", "note": "(centres undefined)", "INHIBITION": 84.8}
{"molecule": "CCn1ccnc1CN1CCCN(C(=O)Cc2csc(C)n2)CC1", "INHIBITION": -15.3}
{"molecule": "c1cc(CN2CC[C@@H]3CN(c4cnccn4)C[C@@H]3C2)ccn1", "INHIBITION": -72.2}
{"molecule": "CN1C[C@@H]2C[C@H](C(=O)Nc3cccnc3)[C@H](C1)O2", "INHIBITION": -69.3}
{"molecule": "CCN(CC)C[C@H]1CN2CC[C@H]1C[C@@H]2CNC(=O)c1ccco1", "INHIBITION": -97.7}
{"molecule": "O=C(c1c[nH]c2ncccc12)N(Cc1ccco1)C1CCCC1", "INHIBITION": 87}
{"molecule": "CN(C)C[C@H]1C[C@@H]2CN(Cc3ccco3)C[C@@H]2O1", "INHIBITION": 38.9}
{"molecule": "Cc1cccc(C)c1Nc1noc2c1CN(C(=O)c1ccnn1C)CC2", "INHIBITION": 81.7}
{"molecule": "COCCN(CCOC)C(=O)c1cn(C(C)(C)C)c2ncccc12", "INHIBITION": -81.6}
{"molecule": "CC(C)c1nc(CN2CCN(C(=O)Cc3ccccc3Cl)CC2)no1", "INHIBITION": 10.3}
{"molecule": "Cc1nc(O)cc(CN2CC=C(c3cnn(C(C)(C)C)c3)CC2)n1", "INHIBITION": -58.8}
{"molecule": "c1ccc(CN2C[C@@H]3CCCO[C@@H]3[C@H](Nc3ccccn3)C2)nc1", "INHIBITION": 18.5}
{"molecule": "CN(C)C(=O)c1ccc(-c2cccc3c2CCNC3)o1", "INHIBITION": -44.3}
{"molecule": "C1Cc2nc(CCNc3nc(C4CC4)nc4c3CCNCC4)sc2C1", "INHIBITION": 78.5}
{"molecule": "CCOC(=O)[C@@H]1[C@@H](c2ccccc2)CN2CCN(S(C)(=O)=O)C[C@H]12", "INHIBITION": -73.1}
{"molecule": "CN1C[C@@H]2COC[C@]2(C(=O)NCc2cccs2)C1", "INHIBITION": -12.4}
{"molecule": "O=C1[C@H]2CN(Cc3ccco3)C[C@H]2CN1c1cncnc1", "INHIBITION": -54.3}
{"molecule": "COc1cccc([C@@H]2CCN(Cc3cccc(C)n3)C[C@H]2O)c1", "INHIBITION": -29.5}
{"molecule": "NC(=O)c1ccc(N2CCCCC2)c(NC(=O)c2ccc(Br)cc2)c1", "INHIBITION": 71.3}
{"molecule": "NCC1Cc2cccc(-c3ccc(O)c(F)c3)c2O1", "note": "(centres undefined)", "INHIBITION": 82.9}
{"molecule": "CN(C)[C@@H]1CCN(C(=O)Cc2cccs2)[C@H]1Cc1ccncc1", "INHIBITION": -51.7}
{"molecule": "CN(C[C@@H]1CCC[C@@H]2CN(Cc3cccnc3)C[C@@H]21)C1CC1", "INHIBITION": 56.5}
{"molecule": "O=C(CC1CC1)N[C@@H]1CN(Cc2ccncc2)C[C@@H]2CCCO[C@@H]21", "INHIBITION": -86.8}
{"molecule": "Cc1cc(-n2cccn2)ccc1CN1CCOCC(CN(C)C)C1", "note": "(centres undefined)", "INHIBITION": 73}
{"molecule": "CC(C)Oc1ncnc2c1CCN(Cc1ccc(F)cc1)CC2", "INHIBITION": 70.8}
{"molecule": "CC(Cn1ccnc1)NCc1csc2c1CCCC2", "note": "(centres undefined)", "INHIBITION": 22.3}
{"molecule": "Cc1nnc(N2CCNCC2)c(C(N)=O)c1C", "INHIBITION": -11.3}
{"molecule": "Cc1ccc2c(n1)N(CC(C)C)CCN(S(C)(=O)=O)C2", "INHIBITION": -82.4}
{"molecule": "CCOC(=O)N1CCC(NC(C)Cc2cc(C)n[nH]2)CC1", "note": "(centres undefined)", "INHIBITION": -139}
